# Screening data from PubChem.
# BAZ2B block: qHTS Assay for Inhibitors of BAZ2B; 360,000 compounds, 4.4% hits; Potency, µM (top dose mostly 114 µM), most hits filed as inhibitors; AlphaScreen BAZ2B-H3K14Ac peptide displacement; AID 504333, 2011; Bromodomain adjacent to zinc finger domain protein 2B (Homo sapiens), Q9UIF8; further: nearly all actives have a fitted effect of over 60% in size
#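 Complex of BAZ2B and biotin-H3K14Ac (50 nM apiece) forms over 30 min at RT, then faces library compounds up to 110 uM for another 30 min; AlphaScreen beads added, 20 min dark incubation, luminescence read.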
# PLK1 PBD block: qHTS for Inhibitors of PLK1-PDB (polo-like kinase 1 - polo-box domain): Primary Screen; Plk1 PBD binding of FITC phosphopeptide, fluorescence polarization; 360,000 compounds, 2.8% hits; Potency, µM, hits mostly inhibitors; AID 720504, 2013; Serine/threonine-protein kinase PLK1 (Homo sapiens), P53350; further: series mostly up to about 57 µM; nearly all actives have a fitted effect of over 65% in size
# Target sequence (P53350 whole entry, looked up, the tested form may be a part): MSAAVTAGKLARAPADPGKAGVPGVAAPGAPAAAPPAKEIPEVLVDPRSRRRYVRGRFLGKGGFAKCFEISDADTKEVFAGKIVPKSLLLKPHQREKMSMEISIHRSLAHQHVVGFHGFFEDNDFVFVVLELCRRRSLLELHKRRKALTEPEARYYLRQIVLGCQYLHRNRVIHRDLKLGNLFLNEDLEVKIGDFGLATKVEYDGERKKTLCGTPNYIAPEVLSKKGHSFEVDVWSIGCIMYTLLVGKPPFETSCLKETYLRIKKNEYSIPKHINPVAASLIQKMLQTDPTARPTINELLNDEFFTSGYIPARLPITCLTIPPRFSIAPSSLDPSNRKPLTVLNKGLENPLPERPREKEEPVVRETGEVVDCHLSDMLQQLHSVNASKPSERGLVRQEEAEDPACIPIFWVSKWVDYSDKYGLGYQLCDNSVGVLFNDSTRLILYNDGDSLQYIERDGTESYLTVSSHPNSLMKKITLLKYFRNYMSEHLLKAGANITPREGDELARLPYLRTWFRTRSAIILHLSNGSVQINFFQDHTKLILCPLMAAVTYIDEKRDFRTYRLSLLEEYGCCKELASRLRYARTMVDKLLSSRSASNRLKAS
# HP1b binding inh: HTS for Inhibitors of HP1-beta Chromodomain Interactions with Methylated Histone Tails. Chromobox protein homolog 1 (Homo sapiens), P83916. 390,000 compounds, 0.56% hits. Potency, µM (doses to about 114 µM), usual class: inhibitors. AlphaScreen HP1-beta / biotin-H3K9me3 peptide binding; further: nearly all actives have a fitted effect of over 70% in size
#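 AlphaScreen: HP1-beta (50 nM) preformed 30 min with biotin-H3(1-18)K9me3 peptide (50 nM) in PBS pH 7.4, 0.01% Tween-20. Compound added for 30 min at RT, then streptavidin donor/nickel chelate acceptor beads (10 ug/mL) for 30 min.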
# JMJD2A Tudor inh: qHTS Assay for Inhibitors of JMJD2A-Tudor Domain; Lysine-specific demethylase 4A (Homo sapiens), O75164; AlphaScreen JMJD2A-Tudor / H3K4me3 peptide binding; Potency, µM (highest dose often 114 µM), most hits filed as inhibitors; 390,000 compounds, 4.4% hits; AID 504339, 2011; further: nearly all actives have a fitted effect of over 50% in size
# G9a block: qHTS Assay for Inhibitors of Histone Lysine Methyltransferase G9a; 350,000 compounds, 8.8% hits; G9a H3K9 monomethylation, AlphaScreen, 2 h; Histone-lysine N-methyltransferase EHMT2 (Homo sapiens), Q96KQ7; Potency, µM (titrated, usually from 102 µM), most hits filed as inhibitors; AID 504332, 2011; further: nearly all actives have a fitted effect of over 75% in size
#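 Step 1: enzyme (final 20 nM) with compound, 15 min RT. Step 2: substrate peptide 500 nM and SAM 20 uM, 2 h RT. Step 3: anti-H3K9me1 antibody and AlphaScreen beads, 10 min, then plate read.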
# Sfp PPTase inh: qHTS Assay for Inhibitors of Bacillus subtilis Sfp phosphopantetheinyl transferase (PPTase); 310,000 compounds, 3.5% hits; 4'-phosphopantetheinyl transferase ffp (Bacillus subtilis), Q9F4F7; Potency, µM, usual class: inhibitors; Biochemical Sfp PPTase activity, qHTS;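 further: the enzyme is Sfp with the accession as filed and its product quenches rhodamine fluorescence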
#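 Compounds were incubated with enzyme (final 15 nM) for 15 min at room temperature before substrate addition started the reaction. Fluorescence at 525 nm excitation, 598 nm emission was recorded immediately and after 30 minutes.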
# Numbers stand for hits; i = inactive; ? = inconclusive; nt = no result shown; ! = a repeat was not active; [ ] = another dose, or the depositor's remark. Most compounds without a hit are left out; they make up all but 12% or so of the library. The call rests on the fitted dose curve; in most records, active means well fitted curve in the direction sought with a large enough effect; inconclusive means small, poorly fitted or top-dose-only effect, or another doubt; inactive means no such curve, though single readings can be large; an effect the other way counts as inactive or inconclusive.
SMILES,BAZ2B block,PLK1 PBD block,HP1b binding inh,JMJD2A Tudor inh,G9a block,Sfp PPTase inh
CC(C)NCC(O)COCCOc1ccc(Br)cc1 (stereo not given),i,i,i,i,i,i
Cc1[nH]c(C)c(S(=O)(=O)Nc2ccc(OC(F)(F)F)cc2)c1C(=O)N1CCCCC1,?,i,i,i,nt,i
CCOC(=O)CNC(=O)N1CCCC(Cc2ccccc2)(C(=O)OCC)C1 (stereo not given),nt,i,i,i,nt,nt
COc1ccccc1NC(=O)C(=N\O)/C(C)=N/O,i,i,i,?,10µM,i
C=CCOC(=O)C1=C(C)NC(SCC(=O)Nc2ccc(C)c(Cl)c2)=C(C#N)C1c1ccco1 (stereo not given),i,i,i,i,i,35.5µM
COc1cc(C(=O)NCCc2sc(-c3ccc(C)cc3)nc2C)cc(OC)c1OC,i,nt,i,i,i,nt
COc1ccc(/C(C)=N/NS(=O)(=O)c2ccccc2)c(OC)c1,i,i,i,i,?,i
Oc1ccc(N=Nc2cccc(Cl)c2)cc1C=Nc1ccc(N2CCOCC2)cc1,7.94µM,i,?,?,?,i
CC(C)c1cnc2c(c1SCC(=O)Nc1ccccc1C(F)(F)F)c(=O)n(C)c(=O)n2C,i,nt,i,i,i,nt
COc1ccc2nc(N3CCC(C)CC3)c(C#N)cc2c1,i,i,i,i,i,40µM
CCCCC(=O)Nc1cc(-c2cn3cccnc3n2)ccc1C,i,nt,i,i,i,nt
CC(C)N(C(=O)c1cc2c(Cl)nc3ccccc3c2s1)C1CCCCC1,i,nt,i,i,i,nt
COc1ccc(NC(=O)/C=N/O)cc1,i,i,i,i,i,i
NS(=O)(=O)c1ccc(CCNC(=O)C2CCCN2S(=O)(=O)c2cccc3nsnc23)cc1 (stereo not given),i,i,i,i,79µM,i
CCC(=O)Nc1ccc(NC(=O)CCc2ccccc2)cn1,i,i,i,i,i,i
Cc1ccc(Cn2ncc3c(N4CCN(c5ccc(C)cc5)CC4)ncnc32)cc1,i,i,i,i,?,i
COc1cc(/C=C(\C#N)C(=O)N2CCCCC2)ccc1O,i,i,i,i,i,i
COc1ccc(/C=C/C(=O)c2ccncc2)c2ccccc12,i,i,i,56µM,?,?
CN(C)S(=O)(=O)c1cccc(COC(=O)CNC(=O)c2ccc(Br)o2)c1,i,i,i,i,i[0.501 µM],nt
CN1CCN(c2ncc3nc(CCc4ccccc4)c(=O)n(C)c3n2)CC1,nt,nt,nt,nt,i[0.501 µM],i
CC(C)C[C@H]1CNC(=S)N1C[C@H]1CCCN1C[C@H](CC(C)C)N1C[C@H](Cc2ccc(O)cc2)N(CC2CCCCCC2)C1=S,nt,i,nt,nt,nt,nt
CCCSCC(=O)Nc1ncc2c(n1)-c1ccccc1CC2,56.2µM,?,i,?,8.91µM,i
CCOc1ccccc1NC(=O)COc1coc(CN2CCc3ccccc3C2)cc1=O,?,i,i,i,i[0.501 µM],nt
COc1ccc(C2C3=C(CCCC3=O)Nc3ccc4ncccc4c32)cc1OC (stereo not given),i,i,i,i,50µM,i
COC(=O)[C@@]12C[C@@H](CC(=O)NCc3ccc(OC)c(OC)c3)C(=O)N(Cc3ccccc3)C1=CCC(C)(C)C2,nt,i,nt,nt,nt,nt
SMILES,BAZ2B block,PLK1 PBD block,HP1b binding inh,JMJD2A Tudor inh,G9a block,Sfp PPTase inh
COCCNC(=O)C(=O)NNC(=O)COc1ccc(OC)cc1,i,?,i,i,25µM,i
Cc1ccc(NC(=O)C2CCCN(S(=O)(=O)c3cnc[nH]3)C2)c(Br)c1 (stereo not given),i,23.8µM!,i,?,i,i
COc1ccc(OC(=O)N(C)C[C@@H]2OCc3cn(nn3)CCCC(=O)N([C@@H](C)CO)C[C@H]2C)cc1,nt,i,nt,nt,nt,nt
CC(=O)N1c2ccccc2C2(O)N=C(C)SC12 (stereo not given),?,5.3µM,?,5.6µM,1.4µM,i
COc1ccc(-c2nc(CCl)cs2)cc1OC,i,?,i,?,20µM,i
CC(C)c1ccc(CNC(=O)C(=O)Nc2nccs2)cc1,i,i,i,?,7.1µM,i
COc1ccc(-c2csc(Nc3ncccc3C)n2)cc1OC,?,i,i,?,?,i
S=c1nc(-c2ccc(Br)cc2)[nH]c2ccccc12,i,12µM,i,i[11.4 µM],nt,i
N#CCC(=O)Nc1ccc(C(=O)OCC(=O)c2ccc3c(c2)OCO3)cc1,i,i,i,i,i,nt
Cc1ccc(OCC(O)CNC2CCCC2)c(C)c1 (stereo not given),i,i,i,i,nt,i
Nc1nnc(SCCCC(=O)c2ccccc2)s1,i,i,i,i,i,i
O=C(CNc1cc(S(=O)(=O)N2CCOCC2)ccc1N1CCCC1)N1CCc2ccccc21,?,i,i,?,35.5µM,i
Cc1cnc(NC2=NCCC2)s1,i,i,i,?,11.2µM,i
COCC(=O)Nc1cc(C)cn(Cc2c(F)cccc2Cl)c1=O,i,3.4µM,i,?,i,i
C/C=C/c1ccc(OCCCCOc2ccc(OC)cc2)c(OC)c1,i,i,i,i,i,?
Cc1ccc(S(=O)(=O)NN=Cc2c(O)ccc3ccccc23)cc1,nt,i,nt,nt,nt,nt
COc1cccc(CNC(=O)Cn2nc(C)c3sc4ccccc4c3c2=O)c1OC,i,nt,i,i,?,nt
CCCCNC(=O)c1cc2cccc([N+](=O)[O-])c2[nH]1,?,i,i,i,50.1µM,i
CCOc1ccc2[nH]c(O)c(NC(C)=O)c2c1,i,i,i,i,?,i
Cc1ccc(OCc2nnc(SCc3nc4ccccc4[nH]3)n2Cc2ccco2)cc1,?,i,i,?,14.1µM,i
Cc1cccc(-c2nc(C#N)c(N3CCCCCC3)o2)c1,13µM,i,?,?,?,i
